Holding throughout (test): DAPPL (digital affinity profiling via proximity ligation, sequencing); 10 mM Tris-HCl pH 7.5, 50 mM NaCl, 1 mM DTT, 4% glycerol, room temperature, 30 min; GST-TFs on glutathione beads, 16-mer random dsDNA library, 0.1% formaldehyde crosslink after washing; high values mean tight binding
What all share (details): protein: recombinant; tags: N-terminal GST; dsDNA, one strand shown

The target in one assay is T1, FLI1 (Homo sapiens, UniProt Q01543 1-452).
T1 sequence: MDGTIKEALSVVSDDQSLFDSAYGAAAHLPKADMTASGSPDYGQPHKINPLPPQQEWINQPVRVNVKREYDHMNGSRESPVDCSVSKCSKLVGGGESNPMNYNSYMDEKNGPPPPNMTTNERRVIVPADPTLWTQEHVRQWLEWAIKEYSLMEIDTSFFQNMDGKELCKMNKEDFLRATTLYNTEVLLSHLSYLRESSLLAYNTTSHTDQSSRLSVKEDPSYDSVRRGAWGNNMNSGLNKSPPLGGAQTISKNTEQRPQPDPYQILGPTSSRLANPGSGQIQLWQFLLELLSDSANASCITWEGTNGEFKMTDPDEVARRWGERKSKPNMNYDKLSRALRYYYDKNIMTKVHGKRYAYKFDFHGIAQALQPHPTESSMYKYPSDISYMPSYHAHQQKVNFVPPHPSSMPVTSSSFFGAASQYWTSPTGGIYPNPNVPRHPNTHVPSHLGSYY
The method in brief: (§1)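 Binding signal is each hexamer's read frequency for a factor divided by its frequency in the tag-only sample. The factors were GST-fused human transcription factors from yeast, captured on glutathione beads, DNA-barcoded and pooled with that sample. Pools were incubated with 200 nmole of a random double-stranded 16-mer DNA library in Tris/NaCl/DTT/glycerol buffer at room temperature for 30 min, then washed, crosslinked with 0.1% formaldehyde, proximity-ligated with BsaI/T4 ligase (1 h, 37 °C), PCR-amplified and sequenced on an Illumina NextSeq500.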

For another assay, the target named is T2, ELK1 (Homo sapiens, UniProt P19419 1-428).
T2 sequence: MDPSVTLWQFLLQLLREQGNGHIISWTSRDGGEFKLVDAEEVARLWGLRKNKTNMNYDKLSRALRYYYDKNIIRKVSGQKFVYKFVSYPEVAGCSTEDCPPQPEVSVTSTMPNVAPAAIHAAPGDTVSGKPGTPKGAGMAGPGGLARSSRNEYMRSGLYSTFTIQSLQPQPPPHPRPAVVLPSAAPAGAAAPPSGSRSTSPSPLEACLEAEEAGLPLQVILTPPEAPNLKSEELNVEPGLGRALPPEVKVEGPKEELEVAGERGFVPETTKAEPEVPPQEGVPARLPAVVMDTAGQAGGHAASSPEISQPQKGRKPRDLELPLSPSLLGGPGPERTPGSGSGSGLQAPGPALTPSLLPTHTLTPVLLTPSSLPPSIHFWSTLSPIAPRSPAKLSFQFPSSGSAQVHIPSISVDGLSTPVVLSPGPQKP
Put shortly:
as §1

The target of another assay is T3, GABPA (Homo sapiens, UniProt Q06546 1-454).
T3 sequence: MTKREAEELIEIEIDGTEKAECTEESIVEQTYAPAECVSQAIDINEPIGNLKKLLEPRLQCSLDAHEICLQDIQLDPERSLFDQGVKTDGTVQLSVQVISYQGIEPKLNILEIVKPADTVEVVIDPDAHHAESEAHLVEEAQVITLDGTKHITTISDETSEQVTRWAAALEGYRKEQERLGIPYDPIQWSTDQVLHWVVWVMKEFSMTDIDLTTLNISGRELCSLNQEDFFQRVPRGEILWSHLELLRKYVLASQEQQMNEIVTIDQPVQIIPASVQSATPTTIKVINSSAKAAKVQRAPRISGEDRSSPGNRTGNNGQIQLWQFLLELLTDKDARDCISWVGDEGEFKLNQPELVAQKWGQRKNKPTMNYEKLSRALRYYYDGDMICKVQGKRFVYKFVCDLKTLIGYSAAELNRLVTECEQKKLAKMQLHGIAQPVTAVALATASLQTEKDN
The method in brief:
as §1

For another assay, the target named is T4, ERG (Homo sapiens, UniProt P11308 1-479).
T4 sequence: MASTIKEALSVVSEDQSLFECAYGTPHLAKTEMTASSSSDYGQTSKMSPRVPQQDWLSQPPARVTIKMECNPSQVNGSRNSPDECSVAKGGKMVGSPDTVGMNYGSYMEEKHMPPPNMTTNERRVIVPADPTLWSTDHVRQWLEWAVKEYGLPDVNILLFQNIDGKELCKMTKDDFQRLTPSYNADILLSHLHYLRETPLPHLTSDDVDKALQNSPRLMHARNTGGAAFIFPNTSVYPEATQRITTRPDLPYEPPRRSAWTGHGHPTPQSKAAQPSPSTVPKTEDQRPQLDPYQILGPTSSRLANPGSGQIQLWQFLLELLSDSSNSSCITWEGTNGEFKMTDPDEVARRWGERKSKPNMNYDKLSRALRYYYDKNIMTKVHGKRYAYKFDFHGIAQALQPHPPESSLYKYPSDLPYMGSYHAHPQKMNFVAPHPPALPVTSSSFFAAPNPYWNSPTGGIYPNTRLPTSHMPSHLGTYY
The method in brief:
as §1

The target in another assay is ELF1 (Homo sapiens, UniProt P32519 1-619). The method in brief: as §1
Another assay deals with T5, EHF (Homo sapiens, UniProt Q9NZC4 1-300).
T5 sequence: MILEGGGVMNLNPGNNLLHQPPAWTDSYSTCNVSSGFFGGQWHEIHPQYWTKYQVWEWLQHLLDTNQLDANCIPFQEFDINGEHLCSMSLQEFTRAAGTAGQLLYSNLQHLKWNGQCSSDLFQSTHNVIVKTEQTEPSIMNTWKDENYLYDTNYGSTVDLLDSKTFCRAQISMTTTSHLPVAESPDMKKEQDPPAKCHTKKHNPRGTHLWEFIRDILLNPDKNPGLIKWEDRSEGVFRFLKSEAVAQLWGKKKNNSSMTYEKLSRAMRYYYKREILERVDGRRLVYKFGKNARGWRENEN
The method in brief:
as §1

The target in another assay is SPI1 (Homo sapiens, UniProt P17947 1-270). The method in brief: as §1
The target of a further assay is SPIB (Homo sapiens, UniProt Q01892 1-262). The method in brief: as §1
The next assay has as its target T6, ELK3 (Homo sapiens, UniProt P41970 1-407).
T6 sequence: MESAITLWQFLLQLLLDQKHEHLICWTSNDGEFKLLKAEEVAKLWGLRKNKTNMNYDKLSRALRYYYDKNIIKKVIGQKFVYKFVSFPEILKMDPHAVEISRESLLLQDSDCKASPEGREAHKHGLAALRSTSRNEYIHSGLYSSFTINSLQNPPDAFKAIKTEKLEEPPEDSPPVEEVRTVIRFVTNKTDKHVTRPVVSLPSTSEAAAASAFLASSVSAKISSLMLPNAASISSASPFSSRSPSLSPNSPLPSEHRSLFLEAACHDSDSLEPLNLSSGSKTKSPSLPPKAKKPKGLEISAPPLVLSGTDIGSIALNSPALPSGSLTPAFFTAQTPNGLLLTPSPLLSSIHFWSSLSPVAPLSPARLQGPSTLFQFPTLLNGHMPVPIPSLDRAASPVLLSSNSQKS
Put shortly:
as §1

ELF1, sequence (P32519 whole entry): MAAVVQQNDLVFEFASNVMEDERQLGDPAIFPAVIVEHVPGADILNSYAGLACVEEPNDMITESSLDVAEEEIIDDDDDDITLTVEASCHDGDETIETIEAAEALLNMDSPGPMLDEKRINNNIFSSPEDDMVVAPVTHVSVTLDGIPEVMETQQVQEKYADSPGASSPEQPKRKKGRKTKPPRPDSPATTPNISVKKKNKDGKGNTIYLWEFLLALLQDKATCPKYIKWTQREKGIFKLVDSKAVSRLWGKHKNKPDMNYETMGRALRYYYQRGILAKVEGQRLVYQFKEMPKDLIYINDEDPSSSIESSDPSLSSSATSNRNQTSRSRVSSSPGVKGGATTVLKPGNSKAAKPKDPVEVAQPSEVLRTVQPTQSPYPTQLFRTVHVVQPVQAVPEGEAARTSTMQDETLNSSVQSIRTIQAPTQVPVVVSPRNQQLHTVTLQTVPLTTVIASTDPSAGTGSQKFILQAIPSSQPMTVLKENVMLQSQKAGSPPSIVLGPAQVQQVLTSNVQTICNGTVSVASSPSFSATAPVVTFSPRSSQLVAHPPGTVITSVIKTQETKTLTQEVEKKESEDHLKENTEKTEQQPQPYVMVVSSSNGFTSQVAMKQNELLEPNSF
SPIB, sequence (Q01892 whole entry): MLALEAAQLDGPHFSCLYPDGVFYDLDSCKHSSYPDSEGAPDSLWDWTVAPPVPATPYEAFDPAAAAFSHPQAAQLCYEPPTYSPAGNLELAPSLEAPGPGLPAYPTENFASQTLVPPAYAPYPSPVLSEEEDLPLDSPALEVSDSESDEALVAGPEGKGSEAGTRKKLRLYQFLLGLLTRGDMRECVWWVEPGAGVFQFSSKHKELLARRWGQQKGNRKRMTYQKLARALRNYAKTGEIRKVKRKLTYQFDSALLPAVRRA

As to TAAAAA, the binding signal is 1.27 fold enrichment (6-mer frequency, TF over GST control) with FLI1; 1.13 fold enrichment (6-mer frequency, TF over GST control) with ELK1; 1.36 fold enrichment (6-mer frequency, TF over GST control) with GABPA; 1.26 fold enrichment (6-mer frequency, TF over GST control) in the assay with ERG; 1.26 fold enrichment (6-mer frequency, TF over GST control) with ELF1; 1.29 fold enrichment (6-mer frequency, TF over GST control) with EHF. For the same sequence, the binding signal was 1.53 fold enrichment (6-mer frequency, TF over GST control) in the assay with SPI1; 1.35 fold enrichment (6-mer frequency, TF over GST control) with SPIB; 1.32 fold enrichment (6-mer frequency, TF over GST control) in the assay with ELK3.

Turning to AAAGCA, the binding signal is 1.01 fold enrichment (6-mer frequency, TF over GST control) with FLI1; 1.04 fold enrichment (6-mer frequency, TF over GST control) with ELK1; 1.15 fold enrichment (6-mer frequency, TF over GST control) with GABPA; 1.09 fold enrichment (6-mer frequency, TF over GST control) with ERG; 1.04 fold enrichment (6-mer frequency, TF over GST control) in the assay with ELF1; 1.02 fold enrichment (6-mer frequency, TF over GST control) with EHF. The binding signal is 1.1 fold enrichment (6-mer frequency, TF over GST control) in the assay with SPI1; 1.08 fold enrichment (6-mer frequency, TF over GST control) with SPIB; 1.05 fold enrichment (6-mer frequency, TF over GST control) with ELK3.

Consider AAGTCT, for which the binding signal in the assay with FLI1 was 1.28 fold enrichment (6-mer frequency, TF over GST control); with ELK1, 1.18 fold enrichment (6-mer frequency, TF over GST control); with GABPA, 1.07 fold enrichment (6-mer frequency, TF over GST control); with ERG, 1.12 fold enrichment (6-mer frequency, TF over GST control); with ELF1, 1.14 fold enrichment (6-mer frequency, TF over GST control); with EHF, 1.13 fold enrichment (6-mer frequency, TF over GST control). The binding signal with SPI1 was 1.27 fold enrichment (6-mer frequency, TF over GST control); in the assay with SPIB, 1.29 fold enrichment (6-mer frequency, TF over GST control); in the assay with ELK3 it was 1.18 fold enrichment (6-mer frequency, TF over GST control).

As for TTACCA, the binding signal with FLI1 was 1.12 fold enrichment (6-mer frequency, TF over GST control); with ELK1 it was 1.06 fold enrichment (6-mer frequency, TF over GST control); in the assay with GABPA, 1.04 fold enrichment (6-mer frequency, TF over GST control); with ERG, 1.11 fold enrichment (6-mer frequency, TF over GST control); with ELF1, 1.13 fold enrichment (6-mer frequency, TF over GST control); with EHF, 1.03 fold enrichment (6-mer frequency, TF over GST control). Moreover, the binding signal in the assay with SPI1 is 1.11 fold enrichment (6-mer frequency, TF over GST control); with SPIB, 1.12 fold enrichment (6-mer frequency, TF over GST control); with ELK3, 1.14 fold enrichment (6-mer frequency, TF over GST control).

As to ATGAAT, the binding signal with FLI1 was 1.16 fold enrichment (6-mer frequency, TF over GST control); with ELK1, 1.16 fold enrichment (6-mer frequency, TF over GST control); with GABPA, 1.2 fold enrichment (6-mer frequency, TF over GST control); in the assay with ERG, 1.11 fold enrichment (6-mer frequency, TF over GST control); with ELF1, 1.07 fold enrichment (6-mer frequency, TF over GST control); in the assay with EHF, 1.14 fold enrichment (6-mer frequency, TF over GST control). Besides, the binding signal in the assay with SPI1 was 1.15 fold enrichment (6-mer frequency, TF over GST control); with SPIB, 1.23 fold enrichment (6-mer frequency, TF over GST control); with ELK3, 1.12 fold enrichment (6-mer frequency, TF over GST control).

Take CCGTTT: the binding signal with FLI1 was 1.47 fold enrichment (6-mer frequency, TF over GST control); in the assay with ELK1, 1.36 fold enrichment (6-mer frequency, TF over GST control); with GABPA it was 1.33 fold enrichment (6-mer frequency, TF over GST control); with ERG, 1.57 fold enrichment (6-mer frequency, TF over GST control); in the assay with ELF1, 1.29 fold enrichment (6-mer frequency, TF over GST control); in the assay with EHF, 1.33 fold enrichment (6-mer frequency, TF over GST control). Besides, the binding signal with SPI1 is 1.56 fold enrichment (6-mer frequency, TF over GST control); in the assay with SPIB, 1.39 fold enrichment (6-mer frequency, TF over GST control); with ELK3 it was 1.35 fold enrichment (6-mer frequency, TF over GST control).

Regarding TAAGTA, the binding signal with FLI1 is 1.21 fold enrichment (6-mer frequency, TF over GST control); in the assay with ELK1, 1.26 fold enrichment (6-mer frequency, TF over GST control); with GABPA, 1.28 fold enrichment (6-mer frequency, TF over GST control); in the assay with ERG, 1.22 fold enrichment (6-mer frequency, TF over GST control); in the assay with ELF1, 1.24 fold enrichment (6-mer frequency, TF over GST control); with EHF, 1.19 fold enrichment (6-mer frequency, TF over GST control). Also, the binding signal with SPI1 is 1.16 fold enrichment (6-mer frequency, TF over GST control); in the assay with SPIB, 1.22 fold enrichment (6-mer frequency, TF over GST control); with ELK3 it was 1.22 fold enrichment (6-mer frequency, TF over GST control).

Source of the values: article PMC7862700, “An all-to-all approach to the identification of sequence-specific readers for epigenetic DNA modifications on cytosine”.
